Source: PubChem BioAssay (several laboratories)
This is a sample that favours compounds with a hit; in the whole collection about 2.7% have one here.
MITF TRPM1 inh = inhibitors of MITF-driven TRPM1 promoter in melanoma cells; SK-MEL-5 TRPM1 promoter luciferase, 24 h; inhibition, % at 12.5 µM; hit rate 0.83% among 330,000;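 active means mean inhibition across replicates of 60% or more, whatever share of single replicates reaches that level; inconclusive means some that reach 60%, reason not given; inactive means mean inhibition across replicates below 60%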
Shn3 inh set2 = Schnurri-3 reporter inhibition in Clone20 osteoblasts; inhibition, % at 12.5 µM; hit rate 0.52% among 360,000; Clone20 osteoblast Shn3 3'UTR firefly luciferase, 24 h;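 active means mean inhibition of at least 75% with every replicate also reaching 75%; inconclusive means mean inhibition at least 75% but some replicate below; inactive means mean inhibition below 75%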
KKLEB tox = CF airway cell cytotoxicity counter-screen; hit rate 0.36% among 360,000; activity change (cytotoxicity), % at 5 µM; KKLEB CF airway cells viability, ATPlite luminescence, overnight; stronger effect = lower value; cells stimulated with P. aeruginosa culture filtrate;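 active means corrected activity change at or below -50% at 5 µM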
Peg3 promoter = inhibitors of Peg3 promoter. HeLa PEG-Prom luciferase reporter, luminescence, overnight. inhibition, % at 20 µM. hit rate 1.7% among 360,000. AID 588405;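 active means inhibition of at least 50% at 20 µM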
CF NFkB block = cystic fibrosis NF-kB activation inhibition; inhibition, % at 5 µM; KKLEB NF-kB-GFP reporter, PAF-induced, GFP fluorescence overnight; hit rate 0.86% among 360,000;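 active means at least 50% inhibition at 5 µM, scaled per plate between neutral and stimulator controls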;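 further: PAF is a Pseudomonas aeruginosa culture filtrate used as stimulus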
HIF-2a block = inhibitors of HIF-2a. 786-0 RCC cells HIF-2a reporter, luciferase luminescence, overnight. inhibition, % at 18.8 µM. hit rate 0.72% among 360,000;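 active means inhibition of the luminescence signal of 40% or more relative to plate controls, in a single-dose primary screen at 18.75 µM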
Numbers stand for hits; n = inactive; u = inconclusive; x = no result shown.

SMILES	MITF TRPM1 inh	Shn3 inh set2	KKLEB tox	Peg3 promoter	CF NFkB block	HIF-2a block
COc1cccc(C(=O)NNC(=O)c2ccc3ccccc3c2O)c1	n	n	n	n	n	n
Cc1c(C(=O)Nc2ccc(F)cc2)oc2ccc(S(=O)(=O)N3CCC4(CC3)OCCO4)cc12	n	n	n	55	n	n
Nc1ccc(Oc2ccccc2-c2ccccc2)cc1	66	x	n	n	n	91
CC(C)C[C@@H]1COc2cccc(N3CCC[C@@H]3CO)c2S(=O)(=O)N1	x	x	x	x	x	n
COc1cc(CNCCO)cc(Cl)c1OCc1ccc(Cl)cc1Cl	n	n	n	105	n	n
CC(C)C#Cc1cnc2c(c1)C(=O)N([C@@H](C)CO)C[C@@H](C)[C@H](CN(C)Cc1cccc(F)c1)O2	x	n	n	n	n	n
Cc1nc(C)c(-c2csc(Nc3ccccn3)n2)s1	n	n	n	n	n	n
Cc1cc2oc(C(=O)Nc3cccnc3)c(C)c2cc1C	n	n	n	n	n	n
CCCCC[n+]1ccn(C2=C([O-])c3ccccc3C(=O)/C2=N\S(=O)(=O)c2ccc(Cl)cc2)c1	78	n	n	n	n	n
CC1CCCC(C)N1CCCNC(=O)c1cc2c(s1)-c1ccccc1OC2 (stereo unspecified)	61	n	n	79	n	n
CC(C)(C)OC(=O)NCCCCCNC(=O)c1[nH]cnc1C(=O)N[C@@H](CCCCNC(=O)OC(C)(C)C)C(=O)OC(C)(C)C	n	n	n	n	n	n
CCOC(=O)C1CCN(C(=O)c2ccc(OCC(=O)Nc3cccc(C(F)(F)F)c3)c(OC)c2)CC1	n	89	n	n	n	n
CCn1c(C)nc2cc(C(=O)N/N=C/c3cccc(O)c3O)ccc21	n	91	n	n	n	n
CSc1ccc(CN2CCC(C)(Oc3ccc(-n4ccnc4)cc3)C2)cc1 (stereo unspecified)	x	n	n	n	n	n
O=C(N=Nc1c(O)[nH]c2ccc(Br)cc12)c1cc(-c2cccs2)nc2ccccc12	n	n	n	59.7	n	n
CCn1c2ccccc2c2cc(N=C3SC(CC(=O)Nc4ccccc4)C(=O)N3C)ccc21 (stereo unspecified)	n	n	-52.0	n	56.4	n
Cc1ccc(Cl)cc1-c1cc(C(=O)Nc2ccc(F)cc2)[nH]n1	x	n	n	n	n	n
Cc1c(C(=O)Nc2ccc(F)c(F)c2)oc2ccc(S(=O)(=O)N3CCCCC3)cc12	n	n	n	64	n	n
CCOC1=C2[C@@H](CN(S(=O)(=O)c3ccc(C)cc3)[C@H]2c2cccc3ccccc23)[C@H]2C(=O)NC(=O)[C@H]2C1	x	n	n	n	n	n
CC(C)(C)OC(=O)NCCCC[C@H](NC(=O)c1nc[nH]c1C(=O)NCc1ccc(CNC(=O)OC(C)(C)C)cc1)C(=O)OC(C)(C)C	n	n	n	n	n	n
C#CCOc1ccc(C2C3=C(COC3=O)Nc3cc4c(cc32)OCO4)cc1OC (stereo unspecified)	n	n	n	n	n	n
CCCCNC(=O)C1(C)CCN1C(=O)c1ccc(OC)c(F)c1 (stereo unspecified)	x	n	n	n	n	n
CCN1CCN(Cc2ccc(NC(=O)c3ccc(C)c(NC(=O)c4nccnc4N)c3)cc2C(F)(F)F)CC1	n	n	n	81	71	n
COc1ccc(N=C(NN)c2ccc3ccccc3n2)cc1	n	n	n	n	n	56
CCc1nc2ccc(C(=O)NCC3CCCCC3)cn2c1N(C)Cc1ccc(OC)cc1	x	n	n	n	n	n
SMILES	MITF TRPM1 inh	Shn3 inh set2	KKLEB tox	Peg3 promoter	CF NFkB block	HIF-2a block
COc1ccc(CNC(=O)c2cccc3c(-c4cnn(C)c4)coc23)cc1OC	x	n	n	n	n	n
C[C@H]1COc2cc(N(C)CCO)ccc2S(=O)(=O)N1	x	x	x	x	x	n
CCn1cc(CN(C)S(=O)(=O)c2cccc([N+](=O)[O-])c2)cn1	n	n	n	n	n	n
C#CCN(C[C@@H]1[C@@H](OC(=O)NCc2ccccc2F)[C@@H](OC(=O)NCc2ccccc2F)Cn2c(=O)n(CCCCCC)c(=O)n21)S(=O)(=O)c1ccc(C)cc1	x	n	n	n	n	n
COc1ccccc1N(C(C)=O)C1=C(Cl)C(=O)c2ccccc2C1=O	x	n	n	100.3	51.2	87.6
Cc1ccc(C(CNS(=O)(=O)c2ccc(Br)cc2)N2CCN(C)CC2)cc1 (stereo unspecified)	80	n	n	n	n	n
CCCc1nc(SCC(=O)N2CCC(Cc3ccccc3)CC2)c2c(=O)n(C)c(=O)n(C)c2n1	n	n	n	98.7	n	n
COc1ccc(C(NC(=O)CN2C(=O)NC3(CCc4ccccc43)C2=O)c2ccc(OC)cc2)cc1 (stereo unspecified)	n	n	n	n	n	n
COc1ccc(C2c3ccc(O)cc3Oc3ncn(Cc4ccco4)c(=N)c32)cc1OC (stereo unspecified)	n	n	n	n	n	n
CC1(C(=O)NS(=O)(=O)c2ccc(F)cc2F)CCN1C(=O)Cc1cccc2ccccc12 (stereo unspecified)	x	n	n	n	n	n
COc1cccc(C(O)c2nc(-c3cccc(C(F)(F)F)c3)cs2)c1 (stereo unspecified)	x	n	n	n	n	n
CN1CCc2c(n(CC(O)CNCc3ccccc3)c3ccccc23)C1=O (stereo unspecified)	n	n	n	n	n	n
CCN(c1ccccc1)S(=O)(=O)c1cc(C(=O)NCC(c2ccc(OC)cc2)N(C)C)ccc1C (stereo unspecified)	n	n	n	n	n	n
COc1cccc(NC(=O)N(C)C[C@@H]2OCc3cn(nn3)CCCC(=O)N([C@H](C)CO)C[C@H]2C)c1	x	n	n	n	n	n
CN(/N=C/c1cc(Br)cc(Br)c1O)c1cccc(C(F)(F)F)n1	n	n	n	57.5	n	n
Cc1cc(Cl)n2c(nc3ccccc32)c1C#N	81.3	n	n	103.4	64.5	n
COc1ccccc1Cc1c(-c2cccc(Cl)c2)nc2ccc(Br)cn12	x	n	n	n	n	n
Cn1c2ccccc2c(=O)c2cc(C#CC3(O)CCCCC3)ccc21	n	n	-72	n	n	n
COc1ccc(CCNc2ncnc3sc(C)cc23)cc1OC	n	88.6	n	n	n	n
CCOc1ccc(NC(=O)c2cccc(S(=O)(=O)NCc3cccnc3)c2)cc1	x	n	n	n	n	n
Cn1cccc1/C=C1\SC(=Nc2ccccc2)NC1=O	n	n	n	n	n	n
CC(=O)NCCNc1nc2cc(-c3ccccc3C)sc2c(=O)n1C	x	n	n	n	n	n
C#CCOCCOCCOCCNc1nc(N2CCN(C(=O)CCCCCCCCCCNC(=O)[C@H](CCCCN)n3cc(C[C@@H](C)CC)nn3)CC2)nc(N2CCN(C(=O)CCCCCCCCCCNC(=O)[C@@H]([C@H](C)O)n3cc(C)nn3)CC2)n1	94	96	n	98	n	63
Cc1cn([C@@H](CCCCNC(=O)OC(C)(C)C)C(=O)NCCCCCCCCCCC(=O)N2CCN(C(=O)OC(C)(C)C)CC2)nn1	65	90	n	84	n	n
